Bioassay records (PubChem)
ROC1-CUL1 inh: inhibitors of human ROC1-CUL1 ubiquitin ligase activity; inhibition, % at 10 µM; in vitro K48 di-Ub FRET, acceptor:donor ratio, 45 min; 140,000 compounds, 0.6% hits; E3 ubiquitin-protein ligase RBX1 (Homo sapiens) + Cullin-1 (Homo sapiens), P62877+Q13616; in the data active = inhibition above about 25%
Large screens that a line does not name were inactive. Shown is part of a subset that was picked to be rich in hits.

O=C(Nc1cc(Cl)cc(Cl)c1)C1CCN(C(=O)c2ccco2)CC1	none
O=C1NC(=Nc2ccc(F)cc2)S/C1=C\c1ccc(OCc2cccc(C(=O)O)c2)cc1	none
CCOC(=O)C1=C(C)N=c2s/c(=C/c3cccnc3)c(=O)n2C1c1cc(OC)ccc1OC (centres undefined)	none
c1ccc(Nc2nc(Nc3ccccc3)nc(-n3cccn3)n2)cc1	none
COc1ccc(-c2nc3ccccc3s2)cc1NC(=S)NC(=O)C(C)(C)C	none
Cc1cccc(NCC(O)Cn2c3ccc(I)cc3c3cc(I)ccc32)c1 (centres undefined)	none
Cc1ccccc1CCC1CCCN(C(=O)c2cc[n+]([O-])cc2)C1 (centres undefined)	none
O=C(/C=C/c1ccco1)Nc1cccc(NC(=O)c2ccc(Cl)cc2Cl)c1	none
CC(=O)C(C(C)=O)C1=C(Cl)C(=O)C(=O)c2c(C(=O)c3ccc(C)cc3)coc21	ROC1-CUL1 inh 79
CC(c1nccs1)N(C)C(=O)c1cc(COc2ccccc2F)[nH]n1 (centres undefined)	none
CC(C)N(C)C(=O)C1CCCN(C2CCN(C(=O)C3CC3)CC2)C1 (centres undefined)	none
O=C(O)CNS(=O)(=O)c1cccc2ccccc12	none
O=[N+]([O-])c1ccc(N/N=C/c2cccn2-c2ccccc2)nc1	none
CCOC(=O)c1nn(-c2ccc(C)cc2)cc1C(=O)c1cccc2ccccc12	none
Cc1c([N+](=O)[O-])c2ccc(O)c(CN(C)C)c2n1-c1ccccc1	none
Oc1[nH]c2ccccc2c1N=NC(=S)NC12CC3CC(CC(C3)C1)C2	none
Cn1nccc1C(=O)C#Cc1ccccc1	ROC1-CUL1 inh 62
O=C1CC(=Nc2cccc3cc(S(=O)(=O)O)ccc23)c2ccccc2C1=O	ROC1-CUL1 inh 80
COc1cccc(/C=C2\N=C(SC)SC2=O)c1OCc1ccccc1	none
Cc1cc(/C=C2\SC(=Nc3ccc(F)cc3)NC2=O)c(C)n1-c1ccc(S(N)(=O)=O)cc1	none
O=C1NC(=S)N(c2ccccc2)C(=O)/C1=C/c1cccn1-c1ccc(Br)cc1	none
CC1=NC(=S)C(C#N)=C(C(F)(F)F)C1	none
O=C1NN(c2ccc(F)c(Cl)c2)C(=O)/C1=C/c1ccc(-c2ccc(Cl)cc2)o1	none
CCOc1ccccc1NC(=O)C1C(C)=NC(=S)NC1c1ccccc1OC (centres undefined)	none
O=C(Nc1ccc(S(=O)(=O)Nc2ccc(Cl)nn2)cc1)c1ccc(COc2cc(Cl)ccc2Cl)o1	ROC1-CUL1 inh 35
Fc1ccc(-c2nnc3sc(/C=C/c4ccco4)nn23)cc1	ROC1-CUL1 inh 94.8
Cc1ccc2nc(/C(C#N)=C/c3coc4ccccc4c3=O)[nH]c2c1	ROC1-CUL1 inh 25.9
Oc1c(Br)cc(C(=C(Cl)Cl)c2cc(Br)c(O)c(Br)c2)cc1Br	ROC1-CUL1 inh 66.1
C=CCn1c(SCC(=O)Nc2cccc(C(F)(F)F)c2)nc2scc(-c3ccco3)c2c1=O	ROC1-CUL1 inh 33.9
COc1ccc(NC(=O)CSc2ncc3c(n2)-c2cc(Cl)ccc2N(Cc2ccccc2F)S3(=O)=O)cc1	ROC1-CUL1 inh 45
O=c1[nH]c(Cc2ccc(Cl)cc2)nc2scc(-c3ccccc3)c12	none
CCC1CCCCN1C(=O)c1coc(COc2cccc(F)c2F)n1 (centres undefined)	none
COC(=O)CCC(=O)N1CCCC(C(=O)c2ccc3ccccc3c2)C1 (centres undefined)	none
O=C(Nc1scc(-c2ccccc2)c1C(=O)Nc1ccc(Cl)cc1)c1ccco1	none
CCC(=O)Oc1ccc2c(C)c(C)c(=O)oc2c1I	none
COc1ccc(CNC(=O)CSc2ncc3c(n2)-c2cc(Cl)ccc2N(Cc2ccccc2)S3(=O)=O)cc1	none
Fc1ccc(-c2nn3c(-c4ccco4)nnc3s2)cc1	none
CCOC(=O)CSc1nc2c(sc3nc4ccccc4nc32)c(=O)n1-c1ccccc1	none
CCOC(=O)c1cccc(NC(=O)C2CCN(C(C)=O)CC2)c1	none
CCOc1cc(C2C3=C(CC(C)(C)CC3=O)N(CC(=O)O)C3=C2C(=O)CC(C)(C)C3)ccc1OCc1ccc(Cl)cc1Cl	none
Cc1cccc2c(C(=O)O)cc(-c3ccccc3O)nc12	ROC1-CUL1 inh 29.3
CS(=O)(=O)N(Cc1ccccc1Cl)c1ccc(C(=O)NC2CC3CCC2C3)cc1 (centres undefined)	none
Cc1cc(/C=C2\SC(=Nc3ccc(Cl)cc3)NC2=O)c(C)n1-c1cc(C(=O)O)cc(C(=O)O)c1	ROC1-CUL1 inh 100.1
FC(F)(Cl)Oc1ccc(Nc2ccnc3cc(Cl)ccc23)cc1	none
Cc1sc(NC(=O)/C=C/c2ccco2)c(C(N)=O)c1C	none
COc1cc(/C=C2\C(=O)NC(=S)N(c3ccccc3F)C2=O)c(Br)cc1O	none
Clc1ccccc1-c1nnc2sc(/C=C/c3ccco3)nn12	ROC1-CUL1 inh 96.4
CCCCC1(C)OC(=O)C(=Cc2ccc(-c3cc(C(=O)O)ccc3Cl)o2)C(=O)O1 (centres undefined)	ROC1-CUL1 inh 85
COc1ccc(C(=O)NNC2=NCCC2)cc1OC	none
COc1ccccc1C1CC(c2ccc(C)cc2)=NN1C(C)=O (centres undefined)	none
COc1ccc(C=C2C(=O)OC(c3ccccc3)OC2=O)c(OC)c1OC (centres undefined)	none
CCN1CCN(CCCNC(=O)c2ccc3c(c2)sc2nc(-c4ccc(C)cc4)cn23)CC1	none
O=C1NC(=S)N(c2cccc(Br)c2)C(=O)/C1=C/c1cc(Br)c(O)c(Br)c1	none
CC(C)Oc1ccc(-c2[nH]nc3c2C(c2cccc(OCc4ccccc4F)c2)C(C#N)C(=N)O3)cc1 (centres undefined)	none
Cc1cc(C)c(C)c(S(=O)(=O)c2ccccc2)c1C	none
C=CCOc1ccc(/C=C2\SC(=O)N(CC(=O)N3CCOCC3)C2=O)cc1OC	none
Fc1nc(F)c(F)c(SC(=S)N2CCOCC2)c1F	none
COc1cc(/C=C2/SC(=S)N(c3cccc(C(F)(F)F)c3)C2=O)ccc1OC(=O)c1ccc(C)cc1	none
CCOC(=O)c1cc(-c2ccc(/C=C3/C(=O)NN(c4ccccc4)C3=O)o2)ccc1Cl	none
COc1ccc(CCNC(=S)S)cc1OC	ROC1-CUL1 inh 99
Oc1ccc(NCc2cc(Cl)ccc2OCc2ccccc2F)cc1	ROC1-CUL1 inh 30
CCOC(=O)c1ccc(-c2ccc(/C=C3\C(=O)NN(c4ccc(Br)c5ccccc45)C3=O)o2)cc1	none
Cc1c(C(=O)O)nnn1-c1ccc(Br)cc1	none
C=CCN1C(=O)/C(=C\c2cccc(OCc3ccc(F)cc3)c2)C(=O)NC1=S	none
Cc1ccc(N2C(=O)NC(=O)/C(=C\c3cc(Br)c(Sc4ccc(Cl)cc4)o3)C2=O)cc1	ROC1-CUL1 inh 100
COc1ccc(Br)cc1/C=C/C(=O)c1ccc(OS(C)(=O)=O)cc1	none
CCOc1ccc(NC(=S)NCCCO)cc1	none
CCN(CC1CCN(C2CCN(C)CC2)CC1)C(=O)CCC(=O)c1ccccc1	none
CCc1cccc(C)c1NS(=O)(=O)c1cc2[nH]c(=O)c(=O)[nH]c2cc1C	ROC1-CUL1 inh 44
Cc1c(C(=O)O)cccc1-n1c(C)cc(/C=N/NC(=O)c2cc3ccccc3o2)c1C	none
Clc1ccc(-c2nnc(-c3ccccc3)c(N3CCCC3)n2)cc1	none
CCN(CC)CCOC(c1ccccc1C)C1CCCCC1 (centres undefined)	none
COc1ccc2ccccc2c1/C=C1\C(C)=C(C#N)c2nc(N)c(C#N)c(C)c21	none
O=C(Nc1ccc(OCCOc2ccccc2)cc1)c1ccco1	none
NC(=O)c1ccc(-c2ccc(/C=C3/C(=O)NN(c4ccc(F)cc4)C3=O)o2)cc1	none
Cn1nccc1C(=O)NC(C)(C)CC(C)(C)C	none
CCOc1cc(/C=N/NS(=O)(=O)c2ccccc2)cc(Cl)c1OCc1ccccc1Cl	none
